Source: the supplement of paper PMC7866885, “A novel bicyclic 2,4-diaminopyrimidine inhibitor of Streptococcus suis dihydrofolate reductase” (PeerJ, 2021)
± gives the standard deviation.

Tests used:
Streptococcus suis HE06 = test: percent growth relative to DMSO control; higher = less growth inhibition; settings: 10 µM; incubation time 18 h
Description: (§1)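 CLSI broth microdilution: 5x10^4 CFU of Streptococcus suis (strain P1/7 or HE06) incubated with 10 µM Pathogen Box compound in cation-adjusted Mueller Hinton broth, 37 °C, 5% CO2, 18 h. Growth read as OD600 and expressed as percent of the DMSO-treated control (100%); mean ± SD of three independent experiments.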

Streptococcus suis P1/7 = test: as above; settings: 10 µM; incubation time 18 h
Description: as §1

Row | SMILES | percent growth (Streptococcus suis HE06) [%] | percent growth (Streptococcus suis P1/7) [%]
1 | CC(=O)Nc1ccc(-c2noc(CC3CCCN(Cc4cccc(F)c4C)C3)n2)cc1 (centres undefined) | 109 ± 44 | 108 ± 44
2 | CC(=O)NCC1CN(c2ccc(-c3ccc(CO)cc3)c(F)c2)C(=O)O1 (centres undefined) | 0 | 0.214 ± 0.37
3 | Clc1cccc(C(c2ccc(CN3CCNCC3)cc2)n2ccnc2)c1 (centres undefined) | 96.6 ± 38 | 76.7 ± 5.8
4 | NCC(=O)N1CCn2c(nc(-c3ccccc3)c2Nc2ccc3c(c2)OCO3)C1 | 97.6 ± 33 | 71.3 ± 25
5 | Cc1cccc(-c2nc(Nc3ccncn3)c3sccc3n2)n1 | 0.0155 ± 0.027 | 0.888 ± 0.29
6 | O=C(COc1cccc(F)c1)Nc1nc(-c2ccccn2)cs1 | -0.0745 ± 0.086 | 3.07 ± 5.3
7 | COc1cc(C(F)(F)F)nc2ccc(C)c(N)c12 | 101 ± 4.2 | 95.8 ± 24
8 | NC(=O)c1cc(-c2ccsc2)ccc1OCCOc1ccccc1 | 118 ± 40 | 120 ± 58
9 | O=C(Cn1ccnc1[N+](=O)[O-])NCc1ccccc1 | 79.1 ± 10 | 114 ± 48
10 | c1ccc(Oc2ccc(-c3cc(N4CCNCC4)[nH]n3)cc2)cc1 | 106 ± 35 | 67.6 ± 28
11 | NCCCC(N)(C(=O)O)C(F)F (centres undefined) | 84.8 ± 12 | 90.1 ± 16
12 | Clc1cccc(CO[C@H]2CCc3ccccc3[C@@H]2n2ccnn2)c1 | 97.4 ± 3.9 | 95.9 ± 18
13 | COC(=O)c1cccc2oc(-c3cccc(OC)c3NC(=O)c3cc(-c4ccccc4)on3)nc12 | 102 ± 25 | 66 ± 18
14 | COc1ccc(Oc2ccc([C@@H](C)N(C)c3ncc4c(N)nc(N)nc4n3)cc2)cc1 | 104 ± 32 | 83.9 ± 75
15 | O=C(c1ccc(NCCO)cc1)C1C[C@H]1c1ccc(Cl)cc1 (some centres undefined) | 147 ± 53 | 67 ± 24
16 | NC(=O)c1cc(Br)ccc1OCCOc1ccccc1 | 85.2 ± 9.9 | 73.4 ± 29
17 | Cc1ccc2nc(C)c(-c3ccn(Cc4ccccc4)n3)n2c1 | 90 ± 35 | 62.9 ± 23
18 | Cc1nc(-c2ccccn2)nc(N2CCC(Cc3ccccc3)C2)c1Cl (centres undefined) | 0.933 ± 1.6 | -0.158 ± 0.27
19 | CN1CCN(CCCOc2ncc(Nc3ncc(-c4ccc(C(F)(F)F)c(F)c4)nc3C(N)=O)cn2)CC1 | 114 ± 43 | 97.2 ± 9.4

Row | SMILES | percent growth (Streptococcus suis HE06) [%] | percent growth (Streptococcus suis P1/7) [%]
20 | O=C1Nc2ccc(Br)cc2C12NCCc1c2[nH]c2ccccc12 (centres undefined) | 94.7 ± 15 | 112 ± 38
21 | CN1CCN(c2nccc3[nH]c(-c4cccc(F)c4)cc23)CC1 | 97.4 ± 6.1 | 96 ± 26
22 | CC(C)(C)n1nc(Cc2ccc(F)c(Cl)c2)c2c(N)ncnc21 | 91.5 ± 3.1 | 105 ± 51
23 | Nc1ncc(Br)cc1-c1nc2cc(Cl)cnc2[nH]1 | 92.2 ± 8.1 | 100 ± 9.8
24 | CC1CC1C(=O)NC1CCN(CC2(c3ccccc3)CCCCC2)CC1 (centres undefined) | 76.8 ± 15 | 71.1 ± 43
25 | COc1ccc(C2CC(c3cccs3)=NN2C(=O)c2ccco2)cc1OC (centres undefined) | 75.4 ± 3 | 99.7 ± 26
26 | CCC(Sc1nc2ccccc2o1)C(=O)Nc1nnc(C)s1 (centres undefined) | 34.1 ± 46 | 0.154 ± 0.27
27 | CCc1c(C)nc(-n2nc(C)cc2NC(=O)c2ccccc2SC)[nH]c1=O | 0.0799 ± 0.092 | 1.97 ± 3.8
28 | COc1cc(OC)cc(C(=O)NCC2Cc3cc(Cl)cc(-c4ccncc4)c3O2)c1 (centres undefined) | 90 ± 28 | 65.4 ± 25
29 | O=C(NC1CCCCC1)N1CCN(Cc2ccc3c(c2)OCO3)CC1 | 78.5 ± 7.2 | 52.2 ± 38
30 | CC(C)(C)c1cc(C(=O)Nc2cccnc2)cc(C(=O)Nc2cccnc2)c1 | 80.6 ± 4.4 | 143 ± 90
31 | N#CCN(CCCCN1CCN(c2ccc(F)cc2)CC1)C(=O)OCc1ccccc1 | 93.7 ± 14 | 75.8 ± 19
32 | O=C(C(Cc1c[nH]c2ccccc12)NS(=O)(=O)c1ccc(Cl)cc1)N1CCCCC1 (centres undefined) | 89.3 ± 4.7 | 120 ± 43
33 | CNc1snc(C)c1C(=O)NCCOc1ccc(OC)cc1 | 102 ± 22 | 115 ± 71
34 | CO[C@H]1/C=C/O[C@@]2(C)Oc3c(C)c(O)c4c(O)c(/c(=C/NN5CCN(C)CC5)c(O)c4c3C2=O)=N\C(=O)/C(C)=C\C=C/[C@H](C)[C@H](O)[C@@H](C)[C@@H](O)[C@@H](C)[C@H](OC(C)=O)[C@@H]1C | 4.41 ± 2.2 | 1.07 ± 0.94
35 | O=C(N[C@H](Cc1ccccc1)C(=O)Nc1ccccc1N1CCOCC1)c1cccs1 | 92.7 ± 9.4 | 85.8 ± 16
36 | Cc1nnc(NC(=O)c2cn(-c3ccccc3)nc2-c2ccccc2C)o1 | 0.31 ± 0.38 | 0.18 ± 0.31
37 | CCCCS(=O)(=O)Nc1ccc2cnn(C)c2c1 | 92.3 ± 11 | 73 ± 10
